# Results taken from PubChem BioAssay AID677 (Vanderbilt High Throughput Screening Facility, 2007).
# Screen size: about 1,700 compounds; about 720 (42%) were called active. The set was probably picked from earlier hits. A selection follows. A number with no mark means an inactive call.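 How the source made its calls: active means calcium response below the same-plate mean of wells given acetylcholine alone at its 80%-effect dose, minus 3 SD; inactive means the rest.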
# Molecular target: Muscarinic acetylcholine receptor M1 (Rattus norvegicus) (UniProt P08482)
# Assay: blockers of ACh-evoked M1 calcium signal – CHO cells, Fluo-4 calcium, duplicate, confirmation (AID 677);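 further: raw fluorescence intensity difference in arbitrary instrument units and not normalized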
# Conditions: ACh EC80 antagonism, at 10 µM, hits give low values
# Muscarinic acetylcholine receptor M1 (Rattus norvegicus), sequence (P08482 whole entry, looked up): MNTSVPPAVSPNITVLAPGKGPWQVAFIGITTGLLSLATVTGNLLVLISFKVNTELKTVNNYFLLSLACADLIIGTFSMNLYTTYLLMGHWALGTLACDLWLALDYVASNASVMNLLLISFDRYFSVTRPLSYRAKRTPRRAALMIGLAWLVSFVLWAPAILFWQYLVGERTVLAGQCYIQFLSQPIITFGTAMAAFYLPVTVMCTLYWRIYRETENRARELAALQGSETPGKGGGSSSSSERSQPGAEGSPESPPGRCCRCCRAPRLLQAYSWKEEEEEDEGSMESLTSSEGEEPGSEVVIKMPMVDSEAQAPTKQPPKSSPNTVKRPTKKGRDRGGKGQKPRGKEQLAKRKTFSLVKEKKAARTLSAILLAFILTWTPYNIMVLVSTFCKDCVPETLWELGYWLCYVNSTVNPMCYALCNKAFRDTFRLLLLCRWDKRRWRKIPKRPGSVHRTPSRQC
row,Compound,calcium response (max-min fluorescence)
1,COc1ccc(CN2CCN(c3ccccc3F)CC2)c(OC)c1,547
2,Fc1ccc(N2CCN(Cc3ccc4c(c3)OCO4)CC2)cc1,588
3,COc1ccc(C2NCc3ccc4c(c3-n3cccc32)OCO4)cc1OC (stereo not given),455 (active)
4,CC[N+]1(C)CCCC(OC(=O)C(O)(c2ccccc2)c2ccccc2)C1 (stereo not given),17.5 (active)
5,CCOC(=O)C1SC2(C(F)(F)C(F)F)CC1(O)c1c(c(OC)c3occc3c1OC)O2 (stereo not given),516
